63 compounds from PubChem BioAssay AID463173 (ICCB-Longwood Screening Facility, Harvard Medical School, 2010) can be followed below.

In all, about 52,000 compounds went through this assay and about 4,300 (8.3%) were called active. The list comes from a sample in which actives are over-represented; it also holds similar structures and randomly drawn compounds. Values without a mark were called inactive. Rule as the data show it: active = survival mostly below about 52% (no sharp cut-off); inactive = mostly above about 56%.

This assay deals with DeltatarO mutant. The assay can be described thus: growth inhibition of S. aureus wild type versus tarO mutant, primary screen, teichoic acid synthesis inhibitors, RN4220, OD600 (AID 463173). Particulars: OD600, 18 h, active compounds read low, screened at 18.75 µg/mL (by protocol).
For `CCS(=O)(=O)N1CCc2cc(C(=O)N3CCN(c4ccccc4)CC3)ccc21`, the survival was 69%.
For the compound `O=C(Nc1ccc(Cl)cc1)N1CCN(c2ccc3nnc(-c4ccc(F)cc4)n3n2)CC1`, the survival was 68%.
Then `Cc1cc(NC(=O)CSc2nc(-c3ccccc3F)nc3c2c(=O)n(C)c(=O)n3C)no1`, with 86%.
Take `CSCCC(NS(=O)(=O)c1ccc2c(c1)oc(=O)n2C)C(=O)Nc1ccc(Cl)cc1` (stereo not drawn): the survival was 94%.
Then `CCn1c(CN2CCCCC2)nc2cc(NC(=O)COc3cc(C)ccc3C(C)C)ccc21`, with 73%; and `O=C(N1CCCC1)N1c2ccccc2Sc2ccccc21`, with 111%.
As for `COc1ccc(C(=O)Nc2nccs2)cc1OC`, the survival was 79%.
Regarding `Cc1nn(-c2ccccc2)c2sc(C(=O)N(Cc3ccco3)C(C)C(=O)NC3CCCCC3)cc12` (stereo not drawn), the survival is 60% (active).
Then `Cc1nn(-c2ccccc2)c2sc(C(=O)NN=C3CCCC3)cc12`, with 109%.
Then `CCOC(=O)c1c(Nc2ccc(C)c(C)c2)nnc(-c2ccccc2)c1-c1ccccc1`, with -5% (active).
Then `O=C(N/N=C/c1ccco1)C1CN(S(=O)(=O)c2ccccc2)CCN1S(=O)(=O)c1ccccc1` (stereo not drawn), with 1% (active).
Consider `Cc1ccc(NC(=O)c2cccc(NC(=O)N3CCSc4ncccc43)c2)cc1Cl`, for which the survival was 88%.
Then `CCOc1ccc(/C=C/C(=O)Nc2sc3c(c2C(=O)OC)C(C(=O)OC)CC3)cc1` (stereo not drawn), with 56%.
Then `COc1ccccc1N1CCN(C(=O)c2cc(-c3ccccc3O)on2)CC1`, with 61%; and `COc1ccc(NC(=O)CSC2=Nc3ccccc3C3=NC(CC(=O)NCc4ccc(F)cc4)C(=O)N23)cc1` (stereo not drawn), with 55%.
Then `CC(C)OC(=O)CSc1nnc(-c2ccccc2)n1Cc1ccco1`, with 87%; and `Cc1csc2nc(COC(=O)c3cccc(NC(=O)COc4ccccc4Cl)c3)cc(=O)n12`, with 88%; and `Clc1cc2c(cc1C=Nc1ccc(N3CCOCC3)cc1)OCO2`, with 83%.
For the compound `Cc1cc(NS(=O)(=O)c2ccc(NC(=O)COc3cc(C)c(Br)cc3C(C)C)cc2)no1`, the survival is 13% (active).
Then `CCOC(=O)c1c(NC(=O)c2ccc(OC)c(OC)c2)sc2c1CCCCC2`, with 58%; and `COc1cccc(NC(=O)c2cc3c(-c4ccc(Cl)cc4)nn(C)c3s2)c1`, with 84%.
As for `Cc1ccc(S(=O)(=O)c2nc(S(=O)(=O)c3ccc(C)cc3)c(NCCCOC(C)C)s2)cc1`, the survival is 75%.
Then `CC(C)(CC(=O)NCc1ccc(Cl)cc1Cl)CC1=NS(=O)(=O)c2ccccc2N1`, with 75%.
For `COc1ccc(NC(=O)Cn2cc(C(=O)C3CCCCC3)c3ccccc32)cc1`, the survival is 71%.
Then `Cc1cccc(-c2cc3nc(C)cc(NCCCn4ccnc4)n3n2)c1`, with 88%.
On to `Cc1ccc(-c2nn(CC(=O)NC3CCCCC3)c3c2cnc2ccc(F)cc23)cc1C`, for which the survival is 0% (active).
Consider `O=C(OCc1cc(=O)n2c3c(sc2n1)CCCC3)c1cccc(NC(=O)c2ccccc2F)c1`, for which the survival is 115%.
Then `CC(C)CN1C(=O)c2ccc(Br)cc2C1=O`, with 67%; and `CCS(=O)(=O)N1N=C(c2ccc(C)cc2)CC1c1cc2ccc(OC)cc2nc1Cl` (stereo not drawn), with 44% (active).
Regarding `Cc1cc(N2CCC(C)CC2)nc2ccc(NC(=O)Cc3c(F)cccc3Cl)cc12`, the survival was 56%.
Consider `CCN(c1ccc(OC)cc1)S(=O)(=O)c1nnc(NC(=O)c2ccccc2Cl)s1`, for which the survival was 46% (active).
`CC(C)NC(=O)c1ccc(-n2c(-c3ccccc3)cc3c2CCCCC3)cc1`: the survival was 108%.
Then `COc1cc(C(=O)N(Cc2ccc(C(C)C)cc2)C2CCS(=O)(=O)C2)cc(OC)c1OC` (stereo not drawn), with 46% (active); and `O=C(NCc1nc2ccccc2n1Cc1ccccc1Cl)c1ccccc1`, with 97%.
Then `CC(C)Cn1c(-c2cccc(Br)c2)nc2ccccc21`, with 21% (active).
With `Cc1ccc(C)c(N2CCN(C(=O)c3c(C)oc4nc(C)nc(N5CCOCC5)c34)CC2)c1`, the survival was 115%.
With `Cc1ccc(Cc2cn3cc(-c4ccccc4)nc3s2)cc1`, the survival is 66%.
As for `Cc1oc(-c2cccc(Br)c2)nc1CSc1nc2ncccc2[nH]1`, the survival was 78%.
Then `Cc1ccc(NC(=O)c2cc(-c3cccs3)nc3ccccc23)c(C)c1`, with 57% (active); and `COc1ccc2nc(NC(=O)c3nc(SCc4cccc(C)c4)ncc3Cl)sc2c1`, with 37% (active).
Then `Cc1c(Cl)cccc1NC(=O)c1cc(-c2cccs2)on1`, with 66%.
Then `O=C1CC(c2ccccc2)Sc2ccccc2N1Cc1ccc(F)cc1` (stereo not drawn), with -2% (active); and `Clc1ccccc1-c1nnc(COc2ccccc2)o1`, with 50%; and `CC(=O)c1ccc(NC(=O)CSc2ccc3nc(-c4ccccc4)cn3n2)cc1`, with 89%.
In the case of `Cc1cccc2c1-c1sc(C(=O)NCCc3ccc(Cl)cc3)cc1CO2`, the survival was 86%.
Then `CCc1ccc(O)c(C(=O)c2cnc3cc(-c4ccc(C)cc4)nn3c2)c1`, with 89%.
Then `COc1ccc(-c2cn3cccnc3n2)cc1NC(=O)c1cc(C)cc(C)c1`, with 61%.
Then `O=C(O)CCN1CCCC1`, with 78%; and `O=C(NCc1ccco1)c1ccc2c(c1)N(Cc1ccccc1)C(=O)c1ccccc1S2(=O)=O`, with 68%.
For `COc1ccc(OC)c(CNS(=O)(=O)c2ccc3[nH]c4c(c3c2)CCCCC4)c1`, the survival was 79%.
Take `Cc1ccc(NC(=O)Cn2nnc(C(=O)NCCc3ccccc3)c2N)cc1C`: the survival was 46% (active).
Then `O=C(CSc1oc(-c2ccco2)nc1S(=O)(=O)c1ccc(Cl)cc1)c1ccccc1`, with 125%; and `Cc1ccc(Cn2c(SCc3ccc(C(=O)NC4CCCCC4)cc3)nc3ccncc32)cc1`, with 71%.
Then `COc1ccc(OC)c2sc(N3CCN(C(=O)c4ccco4)CC3)nc12`, with 87%.
Then `COc1ccc(-c2noc(CN(C(C)C)S(=O)(=O)c3ccc(Br)cc3)n2)cc1`, with 44% (active); and `Fc1ccc([C@@H]2Nc3ccccc3[C@@H]3C=CC[C@@H]32)cc1`, with 56%; and `CCOCCCNC(=O)c1c[nH]c2ccc(S(=O)(=O)N(C)c3ccc(Cl)cc3F)cc2c1=O`, with 124%.
Regarding `COc1ccc(C(=O)Nc2cccc(-c3cn4ccsc4n3)c2)cc1OC`, the survival was 92%.
Then `Cc1ccc(C(C)C)c(OCC(=O)Nc2ccc(C(=O)OC3CCCCC3)cc2)c1`, with 33% (active); and `CCOc1ccc(C(=O)c2oc3ccccc3c2NC(=O)c2cc(=O)c3ccc(C)cc3o2)cc1`, with 134%; and `COc1ccc(NC(=O)CN2C(=O)CCc3cc(S(=O)(=O)N4CCOCC4)ccc32)c(OC)c1`, with 80%.
Then `CCc1ccc(NC(=O)CSc2nc3ncccc3[nH]2)cc1`, with 86%.
As for `Cc1nc(-c2ccc(F)cc2)sc1CCNC(=O)c1ccc(OC(C)C)cc1`, the survival is 67%.
